We go through eleven molecules from PubChem BioAssay (Tox21).

The structures appear in SMILES notation. Records with an inconclusive call do not appear. Unmarked numbers belong to inactive results. Active and inactive are the calls of the source. Unless noted, the call rests on the fitted dose curve; in most records, active means well fitted curve in the direction sought with a large enough effect in the repeat runs; inconclusive means weak or mixed curves; inactive means no such curve, though single readings can be large; an effect the other way counts as inactive or inconclusive.

The nature of test [1]: qHTS assay to identify small molecule antagonists of the vitamin D receptor (VDR) signaling pathway - cell viability counter screen (AID 743225). Further: on the % scale 0 is the no-effect control and ±100 the full control effect; nearly all actives have a fitted effect of over 50% in size. In short, it runs like this:
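Read-out: CellTiter-Glo luminescence measured 30 min after reagent addition at room temperature. Cells were VDR-bla HEK 293T exposed 16 h at 37C, 5% CO2, to compound with 3 nM final calcitriol agonist.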
Background: Quantitative high-throughput screening tests each substance at several concentrations.

Test [2] in a line: qHTS assay to identify small molecule agonists of the NFkB signaling pathway - cell viability counter screen (AID 1159515; calls by dose curve; further: series mostly up to about 61 µM; on the % scale 0 is the no-effect control and ±100 the full control effect; nearly all actives have a fitted effect of over 55% in size). A digest of the protocol: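 Parallel cytotoxicity counter screen in ME-180 cells carrying an NFkB-response-element beta-lactamase reporter, 2,000 cells/well. Compound exposure lasted 5 hr at 37 C, 5% CO2. Cell viability was quantified by CellTiter-Glo luminescence.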

Test [3] can be described thus: qHTS assay to identify small molecule agonists of the endoplasmic reticulum stress response signaling pathway - cell viability counter screen (AID 1159517; calls by dose curve;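 further: HeLa cells carrying an ER stress response element beta-lactamase reporter; series mostly up to about 61 µM; on the % scale 0 is the no-effect control and ±100 the full control effect; nearly all actives have a fitted effect of over 50% in size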). In short, it runs like this:
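Steps: seed 1,500 ESRE-bla HeLa cells per well; incubate overnight at 37 C, 5% CO2; add compounds in DMSO for 5 hr; run FRET substrate 2 hr RT; add CellTiter-Glo, wait 30 min, read luminescence.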

The nature of test [4]: qHTS assay to identify small molecule antagonists of the retinoid-related orphan receptor gamma (ROR-gamma) signaling pathway - cell viability counter screen (AID 1159520). Further: on the % scale 0 is the no-effect control and ±100 the full control effect; nearly all actives have a fitted effect of over 50% in size. A digest of the protocol: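 Tet-on ROR gamma CHO cells were given compounds for 2 hr, then doxycycline hyclate at 1 uM final, and incubated 16 hr at 37 C. Viability was measured as ATP content by CellTiter-Glo luminescence.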

Test [5] has as its target Nuclear receptor ROR-gamma (Homo sapiens) (UniProt P51449). Nature of the test: qHTS assay to identify small molecule antagonists of the retinoid-related orphan receptor gamma (ROR-gamma) signaling pathway (AID 1159521;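 further: CHO cells with doxycycline inducible ROR-gamma driving an RORE luciferase reporter; top concentration of the series differs between compounds; on the % scale 0 is the no-effect control and ±100 the full control effect; nearly all actives have a fitted effect of over 50% in size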). A digest of the protocol:
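CHO Tet-on RORγ, RORE-luc reporter. Cpd 2 h pre-incubation, then dox hyclate 1 uM final, 16 h, 37 C/5% CO2. ONE-Glo luminescence; decrease = antagonist.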

The nature of test [6]: qHTS assay to identify small molecule agonists of the AP-1 signaling pathway - cell viability counter screen (AID 1159525; calls by dose curve; further: nearly all actives have a fitted effect of over 55% in size). In short, it runs like this:
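Same-well cytotoxicity counter screen of the Tox21 10K library in ME-180 cells. The readout is ATP-dependent luminescence after 5 h compound treatment. Data are normalised to DMSO and tetra n-octyl ammonium bromide controls.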

Test [7] can be described thus: qHTS assay to identify small molecule agonists of the AP-1 signaling pathway (AID 1159526; calls by dose curve; further: on the % scale 0 is the no-effect control and ±100 the full control effect).
The target in test [8] is Retinoic acid receptor RXR-alpha (Homo sapiens) (UniProt P19793). Nature of the test: qHTS assay to identify small molecule agonists of the RXR signaling pathway (AID 1159527; calls by dose curve; further: nearly all actives have a fitted effect of over 35% in size; further: potency means the concentration at half of the fitted maximal effect; on activation: on the % scale 0 is the no-effect control and ±100 the full control effect). A digest of the protocol: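 Read-out: beta-lactamase FRET ratio (405 nm excitation, 460 and 530 nm emission) after 2 hr substrate loading at room temperature. Cells were RXR-alpha-UAS-bla HEK 293T treated with compounds for 16 hr in 2% charcoal-stripped FBS medium.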

The nature of test [9]: qHTS assay to identify small molecule agonists of the RXR signaling pathway - cell viability counter screen (AID 1159529). A digest of the protocol:
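HEK 293T RXRa-bla cells, 2% CS-FBS; 5 h settle; cpd 16 h 37 C, 5% CO2; CellTiter-Glo 30 min RT, luminescence. Tetraoctyl ammonium bromide as positive control.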

The nature of test [10]: qHTS assay to identify small molecule antagonists of the retinoid acid receptor (RAR) signaling pathway - cell viability counter screen (AID 1159551). Further: on the % scale 0 is the no-effect control and ±100 the full control effect; nearly all actives have a fitted effect of over 35% in size. In short, it runs like this:
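ATP-based viability, C3RL4 cells, 6 h at 37 C with 1 uM final retinol co-added after compound; luminescence read 30 min post CellTiter-Glo, RT.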

The nature of test [11]: qHTS assay to identify small molecule antagonists of the retinoic acid receptor (RAR) signaling pathway (AID 1159552). A digest of the protocol: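 Cells of the C3RL4 line were seeded, incubated overnight, then dosed with compounds in DMSO followed immediately by retinol (1 uM final). Six hours later luciferase detection reagent went in; signal was measured after 30 min at RT.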

A short description of test [12]: qHTS assay to identify small molecule antagonists of the estrogen related receptor (ERR) signaling pathway from Tox21 library - cell viability counter screen (AID 1224834). Further: on the % scale 0 is the no-effect control and ±100 the full control effect; nearly all actives have a fitted effect of over 30% in size. In short, it runs like this: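 Compounds in DMSO were pinned onto ERR cells that had been incubated for 6 h, and the plates were held at 37 C for 17.5 h. CellTiter-Fluor reagent was then added and fluorescence was measured after 30 min.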

Test [13] addresses Luciferin 4-monooxygenase (Photinus pyralis) (UniProt P08659). Nature of the test: qHTS assay to identify small molecule inhibitors of firefly luciferase (AID 1224835). Further: nearly all actives have a fitted effect of over 25% in size. Further: potency means the concentration at half of the fitted maximal effect. On activity change, negative = inhibition: series mostly up to about 120 µM; on the % scale 0 is the no-effect control and ±100 the full control effect. A digest of the protocol:
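Biochemical qHTS: compounds run as interplate titrations against purified firefly enzyme, with D-luciferin and ATP each at its KM concentration. Light output recorded by CCD imaging.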

The nature of test [14]: qHTS assay to identify small molecule agonists of the constitutive androstane receptor (CAR) signaling pathway - cell viability counter screen (AID 1224836). Further: series mostly up to about 92 µM; on the % scale 0 is the no-effect control and ±100 the full control effect; nearly all actives have a fitted effect of over 45% in size. In short, it runs like this:
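HepG2-CYP2B6-hCAR, 2500 cells/well, 4 h pre-incubation; cpd 15 conc + PK11195 0.75 uM final; 23 h, 37 C/5% CO2; CellTiter-Fluor, fluorescence.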

Test [15] is described as follows: qHTS assay to identify small molecule antagonists of the constitutive androstane receptor (CAR) signaling pathway - cell viability counter screen (AID 1224837). Further: series mostly up to about 92 µM; on the % scale 0 is the no-effect control and ±100 the full control effect; nearly all actives have a fitted effect of over 45% in size. A digest of the protocol:
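Cells are seeded, rested 4 hr at 37 C/5% CO2, dosed with compound (15-point series) and 50 nM CITCO, incubated a further 23 hr, and then CellTiter-Fluor reagent is added before fluorescence is read. The line is HepG2 with stable hCAR and CYP2B6-2.2kb.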

Test [16] concerns the target Nuclear receptor subfamily 1 group I member 3 (Homo sapiens) (UniProt Q14994). Nature of the test: qHTS assay to identify small molecule antagonists of the constitutive androstane receptor (CAR) signaling pathway (AID 1224838).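 Further: HepG2 cells stably expressing hCAR with CYP2B6 luciferase reporter stimulated by CITCO; on the % scale 0 is the no-effect control and ±100 the full control effect; nearly all actives have a fitted effect of over 40% in size.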 In short, it runs like this:
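Luminescence from a CYP2B6-2.2kb promoter reporter in hCAR-expressing HepG2 cells reflects CAR signaling. Cells received compounds at 15 concentrations and 50 nM CITCO (final), then incubated 24 h at 37 C/5% CO2.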

Test [17] has the same target. Nature of the test: qHTS assay to identify small molecule agonists of the constitutive androstane receptor (CAR) signaling pathway (AID 1224839). Further: nearly all actives have a fitted effect of over 15% in size. Further: potency means the concentration at half of the fitted maximal effect.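 On activation: HepG2 cells stably carrying human CAR and a CYP2B6 luciferase reporter; series mostly up to about 92 µM; on the % scale 0 is the no-effect control and ±100 the full control effect.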 In short, it runs like this: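 HepG2-CYP2B6-hCAR cells, 2500/well, 4 h pre-incubation; compounds 15 conc.; PK11195 0.75 uM final; 24 h, 37 C/5% CO2; ONE-Glo luciferase read.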
Test [18] can be described thus: qHTS assay to identify small molecule antagonists of the estrogen related receptor signaling pathway with the pleiotropic PPARgamma coactivator (PGC) from Tox21 10K library - cell viability counter screen (AID 1224840; active means well fitted cell-killing curve with a large enough effect in the repeat runs, not every such curve was filed as active; further: on the % scale 0 is the no-effect control and ±100 the full control effect; nearly all actives have a fitted effect of over 40% in size). A digest of the protocol:
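Cell viability is measured by CellTiter-Fluor fluorescence in PGC/ERR cells that receive compounds after a 6-hour attachment period and are then incubated 17.5 hours at 37 C.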

Test [19] is described as follows: qHTS assay to identify small molecule agonists of the retinoic acid receptor (RAR) signaling pathway (AID 1159553). Further: potency means the concentration at half of the fitted maximal effect. A digest of the protocol:
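Quantitative high-throughput format: the Tox21 10K library was tested on C3RL4 RARE-luciferase cells for 6 hr at 37 C and 5% CO2, with luminescence measured after a 30 min room-temperature reagent step.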

Chain of Luciferin 4-monooxygenase (Photinus pyralis) (P08659 whole entry, looked up): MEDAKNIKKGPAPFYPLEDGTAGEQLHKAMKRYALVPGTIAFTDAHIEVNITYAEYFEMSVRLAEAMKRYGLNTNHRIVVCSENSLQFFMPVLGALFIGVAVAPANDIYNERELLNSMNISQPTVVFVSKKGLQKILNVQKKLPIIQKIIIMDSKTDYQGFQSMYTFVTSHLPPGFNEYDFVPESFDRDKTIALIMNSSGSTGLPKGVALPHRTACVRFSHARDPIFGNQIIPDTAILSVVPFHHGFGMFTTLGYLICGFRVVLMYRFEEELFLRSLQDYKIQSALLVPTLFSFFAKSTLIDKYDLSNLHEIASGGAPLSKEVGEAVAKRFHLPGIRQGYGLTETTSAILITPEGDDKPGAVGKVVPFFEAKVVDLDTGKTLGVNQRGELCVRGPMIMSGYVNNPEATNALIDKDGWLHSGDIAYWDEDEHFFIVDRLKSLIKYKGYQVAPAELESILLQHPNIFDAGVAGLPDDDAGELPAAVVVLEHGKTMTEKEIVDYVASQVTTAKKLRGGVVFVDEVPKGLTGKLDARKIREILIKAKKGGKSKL
Chain of Retinoic acid receptor RXR-alpha (Homo sapiens) (P19793 whole entry, looked up): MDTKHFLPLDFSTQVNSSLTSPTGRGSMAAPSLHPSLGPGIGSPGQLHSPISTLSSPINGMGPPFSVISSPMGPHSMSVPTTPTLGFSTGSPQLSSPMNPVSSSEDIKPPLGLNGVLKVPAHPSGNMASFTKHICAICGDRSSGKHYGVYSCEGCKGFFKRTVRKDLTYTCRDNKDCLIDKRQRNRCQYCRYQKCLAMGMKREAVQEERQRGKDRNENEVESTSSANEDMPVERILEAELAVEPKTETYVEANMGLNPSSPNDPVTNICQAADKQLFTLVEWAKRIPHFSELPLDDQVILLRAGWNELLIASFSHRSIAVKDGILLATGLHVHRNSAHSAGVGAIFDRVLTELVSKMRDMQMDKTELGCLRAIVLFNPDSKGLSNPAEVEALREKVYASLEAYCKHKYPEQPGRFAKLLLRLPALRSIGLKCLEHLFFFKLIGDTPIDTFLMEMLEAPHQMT
Chain of Nuclear receptor subfamily 1 group I member 3 (Homo sapiens) (Q14994 whole entry, looked up): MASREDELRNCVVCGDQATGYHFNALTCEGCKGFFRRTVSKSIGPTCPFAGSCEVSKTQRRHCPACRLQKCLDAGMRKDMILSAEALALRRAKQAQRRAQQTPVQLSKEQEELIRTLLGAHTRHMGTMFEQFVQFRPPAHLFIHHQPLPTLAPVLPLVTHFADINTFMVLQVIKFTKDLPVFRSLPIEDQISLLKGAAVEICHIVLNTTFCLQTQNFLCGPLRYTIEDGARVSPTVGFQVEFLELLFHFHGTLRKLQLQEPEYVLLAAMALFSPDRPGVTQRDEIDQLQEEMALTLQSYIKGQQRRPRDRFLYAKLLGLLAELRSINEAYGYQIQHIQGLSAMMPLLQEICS

Take `C=CCCCCCCCCCCCCCC`: the result in test [1], in test [2] and in test [3] was inactive. Further, the activity, negative = cytotoxicity in test [4] was 0.624% [at 19 µM]. Also, the activity change, negative = inhibition is -3.67% [at 19 µM] in test [5] and 0.285% [at 23.6 µM] in test [13]. Further, the viability change, negative = cytotoxic in [6] is 0.684% [at 15.8 µM]; in [12] it was 3.18% [at 19 µM]; in test [14], 7.15% [at 19 µM]; in test [18], 2.94% [at 19 µM]. Besides, the activation is -3.84% [at 15.8 µM] in [7], -0.752% [at 15.8 µM] in test [8] and -0.195% [at 19 µM] in test [17]. Further, the activity change, negative = cytotoxicity in test [9] was -3.45% [at 15.8 µM]; in test [10], 0.725% [at 19 µM]; in [15] it was -0.461% [at 19 µM]. In addition, the values for the activity, negative = inhibition in test [11] and in test [16] were -7.34% [at 19 µM] and 6.03% [at 19 µM], respectively.
Regarding `CN(C)c1ccncc1`, the result in test [1], in test [2], in [3], in [4], in test [5] and in [6] was inactive. Besides, the molecule was classed as inactive in test [10], in test [11], in [12], in test [14], in [15] and in test [16]. Besides, in test [18], the result was inactive. Further, the Potency result in test [7], in test [8], in [9], in [13] and in [17] was “inactive” throughout.
As to `C=CCN(CC=C)CC=C`, the molecule was called inactive in [1], in test [2], in test [3], in test [4], in test [5] and in test [6]. Also, the molecule was called inactive in test [10], in [11], in [12], in [14], in test [15] and in test [16]. Also, in [18], the molecule was called inactive. The Potency result in [7], in [8], in test [9], in test [13] and in test [17] was “inactive” in each case.
Regarding `C[Si](C)(C)O[Si](O)(O)O`, the outcome in test [1], in test [2], in test [3], in test [4], in test [5] and in test [6] was inactive. For the same molecule, the call in [10], in test [11], in [12], in [14], in test [15] and in [18] was inactive. Besides, the Potency result in [7], in test [8], in test [9], in test [19] and in test [13] was “inactive” each time.
As to `CCN1CCN(C(=O)N[C@@H](C(=O)N[C@@H]2C(=O)N3C(C(=O)O)=C(CSc4nnnn4C)CS[C@H]23)c2ccc(O)cc2)C(=O)C1=O`, the call in test [2], in test [3], in [4], in test [5], in [6] and in test [10] was inactive. Further, the call in [11], in [12], in test [14], in test [15] and in test [18] was inactive. Moreover, the Potency entry in test [7], in test [8], in [9], in test [19] and in test [13] was “inactive” throughout.
Consider `C/C(=N\O)c1ccc(OCC(=O)N2CCCCC2)cc1`, for which the result in [1], in [2], in test [3], in test [4], in test [5] and in test [6] was inactive. Besides, the outcome in test [10], in test [11], in test [12], in [14], in test [15] and in [16] was inactive. In test [18], the result was inactive. Further, the Potency entry in [7], in [8] and in [9] was “inactive” in each case. The Potency is 3.76 µM (active) in test [19], 12.3 µM (active) in [13] and 4.22 µM (active) in [17].
Regarding `CC(C)C(=O)Nc1cccc(C2CN3CCSC3=N2)c1` (stereo not given), the outcome in [2], in test [3], in [4], in test [5], in test [6] and in test [10] was inactive. Further, the molecule was called inactive in test [12], in test [14], in [15] and in test [18]. For the same molecule, the Potency result in test [7], in [8], in test [9], in [19] and in test [13] was “inactive” throughout.
On to `CC(C)c1cc(C(C)C)cc(C(C)C)c1`, for which the molecule was called inactive in [1], in test [2], in test [3], in [4], in [5] and in test [6]. Besides, the outcome in test [10], in test [11], in test [12], in test [14], in test [15] and in test [18] was inactive. Further, the Potency result in [7], in test [9] and in test [13] was “inactive” throughout. The Potency in test [8] was 15.5 µM (active).
For the molecule `CC1(C)S[C@@H]2[C@H](NC(=O)Cc3ccccc3)C(=O)N2[C@H]1C(=O)O` (tested in a mixture with another compound), the molecule was classed as inactive in test [1], in test [2], in test [3], in [4], in [5] and in test [6]. The outcome in test [10], in test [11], in test [14], in test [15], in test [16] and in [18] was inactive. Moreover, the Potency result in test [7], in test [8], in [9], in [19] and in [13] was “inactive” each time.
As to `Nc1cc(S(=O)(=O)O)ccc1O`, the outcome in test [1], in test [2], in test [3], in test [4], in [5] and in test [6] was inactive. Moreover, the molecule was classed as inactive in test [10], in [12], in test [15], in [16] and in test [18]. For the same molecule, the Potency result in test [7], in test [8], in [9], in test [19], in [13] and in test [17] was “inactive” each time.
As for `CCCCCCCC(=O)N(C)C`, the molecule was called inactive in [1], in test [2], in test [3], in [4], in test [5] and in test [6]. The outcome in test [10], in test [11], in test [12], in test [14], in test [15] and in [16] was inactive. Moreover, in test [18], the molecule was classed as inactive. Also, the Potency entry in [7], in test [8], in test [9], in [19], in [13] and in test [17] was “inactive” throughout.
